# Assay results taken from PubChem BioAssay (Tox21).
# Results filed as inconclusive are left out. Where a call stands in place of a potency, no number is given. More than one record can exist for a structure, and the calls need not agree. Activity calls are given as the source filed them. The call rests on the fitted dose curve; in most records, active means well fitted curve in the direction sought with a large enough effect in the repeat runs; inconclusive means weak or mixed curves; inactive means no such curve, though single readings can be large; an effect the other way counts as inactive or inconclusive.
# Test: qHTS assay to identify small molecule antagonists of the retinoid acid receptor (RAR) signaling pathway - cell viability counter screen (AID 1159551); further: nearly all actives have a fitted effect of over 35% in size
# Settings: C3RL4 cells viability, ATP luminescence (CellTiter-Glo), 6 h; series mostly up to 92.4 µM
# How it was run: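 Luminescent ATP quantitation (CellTiter-Glo) gave cell viability in C3RL4 cells exposed to test chemicals for 6 h at 37 C alongside 1 uM final retinol.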
# Potency means the concentration at half of the fitted maximal effect.
SMILES,Potency,"activity change, negative = cytotoxicity"
CSc1cnc(C)cn1,inactive,–
CCCCCCCCOC(=O)c1ccc(O)cc1,inactive,–
C=C(C)C(=O)OCC[N+](C)(C)C,inactive,–
CCN(CC)CCNC(=O)c1c(C)[nH]c(/C=C2\C(=O)Nc3ccc(F)cc32)c1C,33.5 µM (active),–
CC(NN)c1ccccc1 (centres undefined),–,1.08% [at 19 µM] (inactive)
Cc1cc2c(cc1C(F)(F)F)N(C(=O)Nc1ccc(Oc3cccnc3C)nc1)CC2,inactive,–
CC[C@H]1O[C@]2(CC[C@@H]1C)C[C@@H]1C[C@@H](C/C=C(\C)C[C@@H](C)/C=C/C=C3\CO[C@@H]4[C@H](O)C(C)=C[C@@H](C(=O)O1)[C@]34O)O2,68 µM (active),–
O=C(Nc1cccc([N+](=O)[O-])c1)c1cc2ccccc2cc1O,inactive,–
c1cc(C(c2ccc(OCC3CO3)cc2)c2ccc(OCC3CO3)cc2)ccc1OCC1CO1 (centres undefined),inactive,–
O=C1CCCCCN1SSN1CCCCCC1=O,inactive,–
Clc1ccccc1C(c1ccccc1)(c1ccccc1)n1ccnc1,68.6 µM (active) and inactive,–
Nc1nc2ccccc2n1Cc1ccc(F)cc1,inactive,–
CCCCCCCC/C=C\CCCCCCCCOCCO,inactive,–
ON=C1CCCC1,inactive,–
O=[N+]([O-])c1cc(Cl)c(Cl)c(Cl)c1Cl,inactive,–
Nc1ccccc1O,inactive,–
Fc1ccc(C(c2ccc(F)cc2)N2CCN(C/C=C/c3ccccc3)CC2)cc1,inactive,–
Nc1ccc(N)c2ccccc12,68.5 µM (active),–
Oc1c(Cl)cc(Cl)c2cccnc12,inactive,–
CCCCCCCCCCCCCCCCCC[N+](C)(C)Cc1ccccc1,61.7 µM (active),–
CCC(Cl)C(Cl)C(Cl)CC(Cl)C(Cl)C(C)Cl (centres undefined),inactive,–
CCCCN(CCCC)c1ccc(C(=O)c2ccccc2C(=O)O)c(O)c1,inactive,–
CC[C@@]1(O)C(=O)OCc2c1cc1n(c2=O)Cc2c-1nc1ccccc1c2/C=N/OC(C)(C)C,inactive,–
O=C1CCCc2c1cc1ccc3cccc4ccc2c1c34,inactive,–
CCCCN(CCCC)C(=O)N(CCCC)CCCC,inactive,–

# Test: qHTS assay to identify small molecule antagonists of the retinoic acid receptor (RAR) signaling pathway (AID 1159552; further: nearly all actives have a fitted effect of over 50% in size)
# Settings: C3RL4 RARE luciferase reporter, retinol-stimulated, 6 h; series mostly up to 92.4 µM
# How it was run: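 Antagonism of retinol-induced RARE reporter activity was measured in C3RL4 cells. Exposure to compounds and 1 uM final retinol lasted 6 hr at 37 C, with luminescence as endpoint.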
SMILES,Potency,"activity, negative = inhibition"
CSc1cnc(C)cn1,inactive,–
CC(C)(C)NC(=O)[C@@H]1C[C@@H]2CCCC[C@@H]2CN1C[C@@H](O)[C@H](Cc1ccccc1)NC(=O)[C@H](CC(N)=O)NC(=O)c1ccc2ccccc2n1,55.2 µM (active),–
CCCCCCCCOC(=O)c1ccc(O)cc1,inactive,–
C=C(C)C(=O)OCC[N+](C)(C)C,inactive,–
CCN(CC)CCNC(=O)c1c(C)[nH]c(/C=C2\C(=O)Nc3ccc(F)cc32)c1C,26.6 µM (active),–
Oc1ccc(C2(c3ccc(O)cc3)CC3CC2C2CCCC32)cc1 (centres undefined),46.6 µM (active),–
CC(NN)c1ccccc1 (centres undefined),–,37.3% [at 19 µM] (inactive)
Cc1cc2c(cc1C(F)(F)F)N(C(=O)Nc1ccc(Oc3cccnc3C)nc1)CC2,inactive,–
CC[C@H]1O[C@]2(CC[C@@H]1C)C[C@@H]1C[C@@H](C/C=C(\C)C[C@@H](C)/C=C/C=C3\CO[C@@H]4[C@H](O)C(C)=C[C@@H](C(=O)O1)[C@]34O)O2,42.9 µM (active),–
O=C(Nc1cccc([N+](=O)[O-])c1)c1cc2ccccc2cc1O,inactive,–
[Cl][Au]([Cl])[Cl],30.6 µM (active),–
CCCCCCCCCOC(=O)c1ccc(O)cc1,inactive,–
O=C1CCCCCN1SSN1CCCCCC1=O,24.3 µM (active),–
Clc1ccccc1C(c1ccccc1)(c1ccccc1)n1ccnc1,19.3 µM (active),–
CN1CCN(CCC(=O)N2c3ccccc3Sc3ccc(C(F)(F)F)cc32)CC1,29.8 µM (active),–
Nc1nc2ccccc2n1Cc1ccc(F)cc1,inactive,–
ON=C1CCCC1,inactive,–
CCCCCCCCCCCC(=O)NCCCN(C)C,54.5 µM (active),–
CC1=C(C(=O)OC(C)C)C(c2cccc([N+](=O)[O-])c2)C(C(=O)OC2CN(C(c3ccccc3)c3ccccc3)C2)=C(N)N1 (centres undefined),23.7 µM (active),–
Nc1ccccc1O,inactive,–
Fc1ccc(C(c2ccc(F)cc2)N2CCN(C/C=C/c3ccccc3)CC2)cc1,inactive,–
Oc1c(Cl)cc(Cl)c2cccnc12,inactive,–
O=c1c(-c2ccccc2)c1-c1ccccc1,4.22 µM (active),–
CCCCCCCCCCCCCCCCCC[N+](C)(C)Cc1ccccc1,24.6 µM (active),–
CCC(Cl)C(Cl)C(Cl)CC(Cl)C(Cl)C(C)Cl (centres undefined),inactive,–
CC[C@@]1(O)C(=O)OCc2c1cc1n(c2=O)Cc2c-1nc1ccccc1c2/C=N/OC(C)(C)C,0.119 µM (active),–
O=C1CCCc2c1cc1ccc3cccc4ccc2c1c34,inactive,–
CCCCN(CCCC)C(=O)N(CCCC)CCCC,inactive,–

# Test: qHTS assay to identify small molecule agonists of the retinoic acid receptor (RAR) signaling pathway (AID 1159553)
# Settings: C3RL4 RARE luciferase reporter, agonist, 6 h; series mostly up to 73.3 µM
# How it was run: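 Luminescence from a RARE-driven luciferase reporter in C3RL4 cells served as the read-out, measured after 30 min with detection reagent at room temperature. Compounds in DMSO were applied for 6 hr at 37 C following overnight seeding.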
row,SMILES,Potency
1,CSc1cnc(C)cn1,inactive
2,CCCCCCCCOC(=O)c1ccc(O)cc1,inactive
3,C=C(C)C(=O)OCC[N+](C)(C)C,inactive
4,CC(NN)c1ccccc1 (centres undefined),inactive
5,Cc1cc2c(cc1C(F)(F)F)N(C(=O)Nc1ccc(Oc3cccnc3C)nc1)CC2,inactive
6,O=C(Nc1cccc([N+](=O)[O-])c1)c1cc2ccccc2cc1O,0.969 µM (active)
7,CCCCCCCCCOC(=O)c1ccc(O)cc1,inactive
8,Clc1ccccc1C(c1ccccc1)(c1ccccc1)n1ccnc1,inactive
9,Nc1nc2ccccc2n1Cc1ccc(F)cc1,inactive
10,ON=C1CCCC1,inactive
11,O=[N+]([O-])c1cc(Cl)c(Cl)c(Cl)c1Cl,inactive
12,O=c1c(-c2ccccc2)c1-c1ccccc1,inactive
13,CC(C)(C)C1CCC(CC2=C(O)c3ccccc3C(=O)C2=O)CC1 (centres undefined),inactive
14,N/C(=N\N=C\c1ccc(Cl)cc1)N/N=C/c1ccc(Cl)cc1,inactive
15,CCC(Cl)C(Cl)C(Cl)CC(Cl)C(Cl)C(C)Cl (centres undefined),inactive
16,CCCCN(CCCC)C(=O)N(CCCC)CCCC,inactive
